Our source for the z-score values is PubChem BioAssay AID1508600 (Functional Genomics Laboratory (NCATS/FGL), 2020).

Among all 53,000 sequences or so, about 3,700 (7%) were called active. The entries come from a sample that favours actives as a whole. A number with no mark means an inactive call.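 Rule for the calls: active = gene knockdowns whose robust z-score for IL-1 alpha signal is at least 2 or at most -2, so actives lie on both sides; inactive = the rest.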

This assay can be described thus: Components of the Cytosolic LPS Sensing Pathway: Gene Identification via Genome-wide siRNA Screen.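 Note: robust z of the log signal after scaling to non-targeting control siRNA wells of the plate.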 To be noted: RAW264.7 macrophages, IL-1a HTRF, actives lie on both sides, screened at 100 nM (by protocol), cells primed 5 h with Pam3CSK4 first. The procedure, abridged: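 Using IL-1a HTRF as read-out, the screen measured release from RAW264.7 cells after 48h siRNA knockdown (100 nM), 5 h Pam3CSK4 priming and 24 h cytosolic LipidA. Values were expressed relative to negative-control wells as robust z-scores.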
For orientation: TR-FRET usually uses a lanthanide donor and a delayed reading to cut background.
For the sequence GGAAUACAUCGAGUAUCUCTT against Xab2, the z-score is -1.43.

Regarding GGUUGAAAAUGUUGUCAGGTT against Atpsckmt, the z-score was -0.733.

With CGCAUACUGAUGAUAACUATT against Zfp317, the z-score was 2.12 (active).

With CCGGACCUCUGCGCAAUUUTT against Npb, the z-score is 0.289.

GCGACACCACUGAUGACGATT against Gga2: the z-score is -0.473.

For the sequence GGCUUGGAUUUUGAAAUACTT against Srcin1, the z-score is -0.792.

With GGCGAUCAGGCAUCAUCCUTT against Aox1, the z-score is -0.153.

Regarding GGACUUGGAGAGCAAAAGCTT against Ano2, the z-score is -2.14 (active).

Regarding GGCUACUGUAAGAUUUCUATT against Mgat4f, the z-score is 1.98.

Turning to GGCCCAUCACUUACUAAAGTT against Exoc3l, the z-score was 0.224.

As to GGCUCUAACAUGACAAUUUTT against Hyal1, the z-score was -0.251.

Consider GGUGUGGAAGUCAGUUUAATT against Serpinb3a, for which the z-score was 2.53 (active).

Regarding CGUGAUGAAUGAGAAUAACTT against Maea, the z-score is 0.584.

Consider GGACAAGGAGUAUUAUGUGTT against Nrxn3, for which the z-score was -0.372.

For the sequence GCUCUGGUUGCCAGUUAUGTT against Ddx49, the z-score is 0.903.

Consider GGAGCGUACCAUGAUCGAUTT against Parvb, for which the z-score was -2.17 (active).

Turning to GCUAAACGAGUUAUUGGUGTT against Ecpas, the z-score is 0.829.

As to GGAUGUGCACGAAGGACAGTT against Cdh2, the z-score was 2.09 (active).

For GGCCAAAGUCCAUUCAUUCTT against Olfr1120, the z-score is 1.31.

Take GGAGAACAACAGUAAUUACTT against Reps2: the z-score was -1.28.

Consider GGACCUAAAGUUUCUCUCATT against Ccnc, for which the z-score is -0.2.

In the case of CCGUAUGUAACCAUCAAAGTT against Ncf1, the z-score is 0.281.

For the sequence GAGGGCUCUACAGUUUUUATT against Atp5g3, the z-score was 0.952.

For GGAACUGUCACAACUGCUATT against Acat3, the z-score was 3.22 (active).

As for GCUAUUUAUCACCAAGACATT against Plpp6, the z-score is -1.64.

Regarding GGACCCAAGAAGAUGACGUTT against 0610010K14Rik, the z-score was -0.694.

For GGUAAUGUACCUAAUAUUGTT against Cnn1, the z-score is 0.307.

Turning to GGGAGACUUGUCAUGCACATT against Slc45a2, the z-score is 0.728.

As for GGCCUUUGGGAAAACAUGGTT against Zcchc14, the z-score is -2.16 (active).

As to GGACAAGUCGAGUUUCAAGTT against Zfp503, the z-score was 1.98.

For the sequence GGACAAAAGACACAUGUUGTT against Miip, the z-score is -0.674.

As to UCAGCUGGUUUUAAUCUCUTT against Olfr1029, the z-score was -0.193.

GGACAUUGCCCACAUGACCTT against Rnf227: the z-score is -0.15.

On to UCAGCGAGCUUUAACCUUUTT against Olfr1028, for which the z-score was 0.26.

For the sequence GCAACUGAAUUCCAGUUUUTT against Ugt1a2, the z-score is -0.0905.

Regarding CCGCGUGUUCCUUCUGAUUTT against S1pr3, the z-score was 1.43.

GGUCUUCUACUCCUUCUCATT against Slc6a19: the z-score is -2.09 (active).

Take GGGAGCAAAUGUAAUUUAUTT against Tbpl1: the z-score is 0.842.

Turning to GCACGAGAGACAUUUCUCCTT against Kat7, the z-score is -2.32 (active).

CGUGUUUAGGAAAAAUUGUTT against 2510039O18Rik: the z-score is -0.398.

As for GGUAGUAGGAGGAAUGACGTT against Ccdc93, the z-score is -0.353.

For GGCAACACACUGUCAUUUCTT against Il9, the z-score was -1.06.

On to GGACUUAUCAAGCUGGUUUTT against Rps25, for which the z-score was -1.48.

With GACAAGAACCCGGAUAAUATT against Dnajb2, the z-score was -0.229.

Turning to GGUUCGAUGUCCAGUCACUTT against Ppp2ca, the z-score is -1.41.

In the case of GCUGUCUCGUCAUUUAAGATT against Dym, the z-score was -0.461.

As for GCCAGGACAAUCUGACUAUTT against Napsa, the z-score was 3.48 (active).

With GGUUGUCAUAAUCUUGUUATT against Irgq, the z-score is -0.59.

For GCAUCCUGGCUUAUCCAUUTT against Hmgb1, the z-score is -0.393.

For GGUAGAACAACAGAACAAUTT against Myo5b, the z-score was 2.9 (active).

In the case of CCUCAAGAUAAACCGACAATT against Bard1, the z-score is 0.388.

CGGCUUCUUAGGAAACUCUTT against Olfr358: the z-score was -0.369.

For CCUAAGGUACCAUUUUAAATT against Clp1, the z-score is 0.225.

Regarding GGAUAAGAGAAAAACAGAATT against Ect2, the z-score is 0.141.

For the sequence CUCUGUACUUGGGCAGGAATT against Cyp2c65, the z-score is 2.9 (active).

As for GCGAUCAGUACUGAAGGAATT against Siglecf, the z-score is -1.27.

Turning to GGCAGUGGGAUUACAAUGATT against Med12, the z-score was 2.02 (active).

As for CCGCUUCUCUAGUGAAUAATT against Uros, the z-score was -1.56.

Consider GCUACGUUCAGUUCCAUUGTT against Eddm3b, for which the z-score was -0.321.

GCUAACACUGCGCUUGGAATT against 1700067K01Rik: the z-score was -1.39.

Consider GGUAGCAUGCUUUUGGUGCTT against Unkl, for which the z-score is 0.329.

Take CCAAAUGACUAGCACCAGUTT against Arl5c: the z-score is -2.22 (active).

GGGACACCCUUUGAAGAUGTT against Ube2b: the z-score was -0.314.

On to GCCUUGACAGAGGUAUUGATT against Ovgp1, for which the z-score was -1.46.

On to GCCUUCGUCUCCAAGUAUATT against Plagl1, for which the z-score was -0.305.

In the case of GCUGGUUAGACCCUUCCAATT against Hnf4g, the z-score is 3.56 (active).

Take “CCGAUAAUGCUUUCUUUGGTT against Ppp1cc”: the z-score was 0.547.

For the sequence CGGAAAAUUUGUUCCUGACTT against Rbm12b2, the z-score is 1.44.

As to GGACUGUAUGUGGAAUGGCTT against Bmyc, the z-score is -0.46.
